The full data set covers some 21,000 targets. This sample favours those with the largest changes.
Experiments:
[1] = compound: Cc1cc(ccc1-c1ccccc1)C(=O)N1CCCN(CC1)C(=O)CCl [compound 10]; assay: probe-labelled cysteine peptide fold change vs DMSO (competition) (log2 fold change); higher = less target engagement (more negative = stronger competition); conditions: THP-1, incubation time: 4 h
[2] = compound: CC1Cc2ccccc2N1C(=O)C1CCCN(C1)C(=O)CCl (mixture of isomers) [TRIM25 ligand 11 (diastereomer mixture)]; assay: as above; conditions: THP-1, incubation time: 4 h

UniProt Q9H4A3, sequence (Q9H4A3 whole entry, looked up): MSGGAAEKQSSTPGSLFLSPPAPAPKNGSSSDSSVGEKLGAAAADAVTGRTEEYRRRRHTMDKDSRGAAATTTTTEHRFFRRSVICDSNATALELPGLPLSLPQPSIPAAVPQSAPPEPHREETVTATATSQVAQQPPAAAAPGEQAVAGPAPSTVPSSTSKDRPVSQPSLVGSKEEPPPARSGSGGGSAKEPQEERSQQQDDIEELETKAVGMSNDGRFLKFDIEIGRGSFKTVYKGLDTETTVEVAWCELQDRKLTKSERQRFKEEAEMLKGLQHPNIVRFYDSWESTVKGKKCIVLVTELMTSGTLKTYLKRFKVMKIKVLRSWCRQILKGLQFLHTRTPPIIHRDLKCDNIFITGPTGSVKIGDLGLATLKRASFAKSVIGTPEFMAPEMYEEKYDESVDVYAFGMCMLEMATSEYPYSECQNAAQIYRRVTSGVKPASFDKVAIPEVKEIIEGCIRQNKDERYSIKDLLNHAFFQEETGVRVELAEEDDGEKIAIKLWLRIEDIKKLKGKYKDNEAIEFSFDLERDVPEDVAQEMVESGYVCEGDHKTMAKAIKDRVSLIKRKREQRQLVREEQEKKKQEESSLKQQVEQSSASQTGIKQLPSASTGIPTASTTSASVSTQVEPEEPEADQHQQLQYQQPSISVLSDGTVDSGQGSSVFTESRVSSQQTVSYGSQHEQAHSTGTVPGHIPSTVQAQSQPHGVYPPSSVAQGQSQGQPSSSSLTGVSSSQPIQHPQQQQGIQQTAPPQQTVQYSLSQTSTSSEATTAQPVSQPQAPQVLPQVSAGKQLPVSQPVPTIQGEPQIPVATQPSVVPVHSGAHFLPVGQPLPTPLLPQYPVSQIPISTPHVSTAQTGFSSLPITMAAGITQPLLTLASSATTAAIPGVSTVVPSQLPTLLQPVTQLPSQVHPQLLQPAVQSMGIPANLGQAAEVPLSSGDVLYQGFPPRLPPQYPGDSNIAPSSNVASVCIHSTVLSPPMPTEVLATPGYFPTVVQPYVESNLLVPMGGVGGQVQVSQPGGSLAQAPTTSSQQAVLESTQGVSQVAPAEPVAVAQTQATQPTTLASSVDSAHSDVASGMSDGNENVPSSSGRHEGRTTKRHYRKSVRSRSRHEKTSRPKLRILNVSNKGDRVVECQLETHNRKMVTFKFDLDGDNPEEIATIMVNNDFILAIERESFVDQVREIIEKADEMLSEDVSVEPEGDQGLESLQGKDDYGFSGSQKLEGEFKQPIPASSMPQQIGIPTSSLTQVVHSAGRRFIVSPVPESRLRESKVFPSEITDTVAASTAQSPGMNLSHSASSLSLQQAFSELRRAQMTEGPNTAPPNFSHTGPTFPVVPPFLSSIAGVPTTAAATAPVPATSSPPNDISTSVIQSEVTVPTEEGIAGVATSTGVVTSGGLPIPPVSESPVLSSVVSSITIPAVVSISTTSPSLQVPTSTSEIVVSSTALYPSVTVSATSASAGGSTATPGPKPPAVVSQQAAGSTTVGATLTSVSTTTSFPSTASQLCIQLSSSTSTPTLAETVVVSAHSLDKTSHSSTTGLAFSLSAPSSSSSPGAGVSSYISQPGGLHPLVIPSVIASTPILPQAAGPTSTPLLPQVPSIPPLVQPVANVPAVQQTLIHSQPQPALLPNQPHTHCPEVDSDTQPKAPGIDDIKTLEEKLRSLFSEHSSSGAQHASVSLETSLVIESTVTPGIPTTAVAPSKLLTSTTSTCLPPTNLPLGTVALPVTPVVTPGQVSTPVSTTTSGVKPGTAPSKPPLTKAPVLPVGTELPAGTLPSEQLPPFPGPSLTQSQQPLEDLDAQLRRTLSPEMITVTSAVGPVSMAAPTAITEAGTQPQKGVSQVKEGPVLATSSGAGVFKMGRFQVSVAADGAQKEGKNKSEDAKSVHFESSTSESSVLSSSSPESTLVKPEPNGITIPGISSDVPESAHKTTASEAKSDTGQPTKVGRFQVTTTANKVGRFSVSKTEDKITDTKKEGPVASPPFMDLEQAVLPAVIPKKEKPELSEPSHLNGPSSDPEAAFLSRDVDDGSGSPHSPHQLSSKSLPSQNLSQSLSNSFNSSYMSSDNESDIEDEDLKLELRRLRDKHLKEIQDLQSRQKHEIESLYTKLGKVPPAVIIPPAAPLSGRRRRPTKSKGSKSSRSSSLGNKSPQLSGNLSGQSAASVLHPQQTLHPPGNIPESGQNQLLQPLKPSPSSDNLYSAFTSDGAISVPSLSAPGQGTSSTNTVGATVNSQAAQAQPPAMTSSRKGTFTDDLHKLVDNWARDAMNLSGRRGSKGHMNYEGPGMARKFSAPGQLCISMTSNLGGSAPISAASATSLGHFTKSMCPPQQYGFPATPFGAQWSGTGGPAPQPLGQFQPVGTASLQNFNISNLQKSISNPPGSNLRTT
UniProt Q9NRG9, sequence (Q9NRG9 whole entry, looked up): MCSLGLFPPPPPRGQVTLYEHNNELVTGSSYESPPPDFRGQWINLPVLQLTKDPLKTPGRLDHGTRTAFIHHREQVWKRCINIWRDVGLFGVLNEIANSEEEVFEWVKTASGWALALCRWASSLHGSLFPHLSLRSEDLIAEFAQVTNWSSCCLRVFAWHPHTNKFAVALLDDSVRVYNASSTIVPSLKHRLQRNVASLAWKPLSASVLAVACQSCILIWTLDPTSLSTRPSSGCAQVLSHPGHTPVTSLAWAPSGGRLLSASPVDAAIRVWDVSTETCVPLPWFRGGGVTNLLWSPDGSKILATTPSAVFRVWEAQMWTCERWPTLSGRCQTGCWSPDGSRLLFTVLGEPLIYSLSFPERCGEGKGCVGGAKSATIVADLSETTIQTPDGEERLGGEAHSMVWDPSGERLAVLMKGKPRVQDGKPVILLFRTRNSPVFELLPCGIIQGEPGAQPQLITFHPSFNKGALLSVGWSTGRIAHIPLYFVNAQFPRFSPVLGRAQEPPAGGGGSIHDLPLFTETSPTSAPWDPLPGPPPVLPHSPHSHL
UniProt Q8N302, sequence (Q8N302 whole entry, looked up): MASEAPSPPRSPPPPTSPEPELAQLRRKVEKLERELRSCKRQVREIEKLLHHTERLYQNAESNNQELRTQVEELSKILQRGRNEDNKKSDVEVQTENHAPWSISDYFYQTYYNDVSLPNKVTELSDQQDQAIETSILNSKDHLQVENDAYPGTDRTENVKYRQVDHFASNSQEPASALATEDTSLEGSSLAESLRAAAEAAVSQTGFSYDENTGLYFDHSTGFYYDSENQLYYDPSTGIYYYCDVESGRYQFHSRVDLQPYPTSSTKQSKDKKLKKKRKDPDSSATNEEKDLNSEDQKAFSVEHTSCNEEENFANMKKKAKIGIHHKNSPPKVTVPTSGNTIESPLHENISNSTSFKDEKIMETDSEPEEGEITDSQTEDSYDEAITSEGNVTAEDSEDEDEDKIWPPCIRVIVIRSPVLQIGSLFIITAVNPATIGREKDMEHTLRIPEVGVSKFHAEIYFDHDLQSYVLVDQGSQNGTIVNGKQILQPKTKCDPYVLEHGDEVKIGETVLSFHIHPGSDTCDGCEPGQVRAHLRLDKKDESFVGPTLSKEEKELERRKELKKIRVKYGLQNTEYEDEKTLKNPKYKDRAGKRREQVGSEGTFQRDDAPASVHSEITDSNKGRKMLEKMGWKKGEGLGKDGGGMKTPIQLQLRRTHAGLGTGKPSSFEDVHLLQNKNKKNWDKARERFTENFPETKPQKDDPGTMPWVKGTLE
UniProt P49748, sequence (P49748 whole entry, looked up): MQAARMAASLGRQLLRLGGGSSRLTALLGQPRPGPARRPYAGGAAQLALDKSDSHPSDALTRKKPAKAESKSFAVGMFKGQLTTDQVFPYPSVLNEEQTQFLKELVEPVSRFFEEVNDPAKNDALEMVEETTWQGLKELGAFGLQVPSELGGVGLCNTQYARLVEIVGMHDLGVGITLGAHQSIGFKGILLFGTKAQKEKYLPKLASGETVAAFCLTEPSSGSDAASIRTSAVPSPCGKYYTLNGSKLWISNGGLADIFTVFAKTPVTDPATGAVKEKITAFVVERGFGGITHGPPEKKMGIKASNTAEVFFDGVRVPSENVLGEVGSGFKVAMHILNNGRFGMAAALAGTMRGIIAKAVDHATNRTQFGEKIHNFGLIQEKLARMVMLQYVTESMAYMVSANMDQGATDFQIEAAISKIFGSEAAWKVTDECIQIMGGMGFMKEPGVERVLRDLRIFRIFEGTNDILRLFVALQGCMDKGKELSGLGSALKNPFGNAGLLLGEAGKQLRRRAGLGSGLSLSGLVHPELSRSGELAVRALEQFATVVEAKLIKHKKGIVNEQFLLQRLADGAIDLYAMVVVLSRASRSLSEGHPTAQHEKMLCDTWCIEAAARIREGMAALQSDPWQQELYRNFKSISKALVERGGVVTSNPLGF
UniProt Q96ME7, sequence (Q96ME7 whole entry, looked up): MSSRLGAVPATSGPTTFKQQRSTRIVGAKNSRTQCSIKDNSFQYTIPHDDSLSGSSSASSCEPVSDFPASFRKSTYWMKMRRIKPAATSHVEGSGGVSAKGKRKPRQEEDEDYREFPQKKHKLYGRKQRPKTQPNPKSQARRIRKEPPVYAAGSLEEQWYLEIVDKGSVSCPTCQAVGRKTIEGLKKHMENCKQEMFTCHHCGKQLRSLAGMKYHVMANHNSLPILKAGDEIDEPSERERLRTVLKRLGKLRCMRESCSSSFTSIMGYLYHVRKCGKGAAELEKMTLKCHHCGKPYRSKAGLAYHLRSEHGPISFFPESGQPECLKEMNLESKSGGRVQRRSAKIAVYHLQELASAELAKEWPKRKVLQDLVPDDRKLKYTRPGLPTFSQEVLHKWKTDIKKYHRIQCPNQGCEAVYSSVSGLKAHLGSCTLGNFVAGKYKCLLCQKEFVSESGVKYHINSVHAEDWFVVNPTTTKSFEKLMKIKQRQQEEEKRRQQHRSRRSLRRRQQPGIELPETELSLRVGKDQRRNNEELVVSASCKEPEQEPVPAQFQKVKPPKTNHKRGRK
UniProt Q15649, sequence (Q15649 whole entry, looked up): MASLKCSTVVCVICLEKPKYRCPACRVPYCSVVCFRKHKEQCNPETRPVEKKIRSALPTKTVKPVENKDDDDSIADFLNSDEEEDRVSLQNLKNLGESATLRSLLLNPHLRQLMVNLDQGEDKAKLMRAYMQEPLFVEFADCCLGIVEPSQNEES

Target	probe-labelled cysteine peptide fold change ([1]; 10 µM)	probe-labelled cysteine peptide fold change ([1]; 50 µM)	probe-labelled cysteine peptide fold change ([2]; 10 µM)	probe-labelled cysteine peptide fold change ([2]; 50 µM)
ZNHIT3_Q15649_30_VPYCSVVCFR (UniProt Q15649)	-0.0726	-1.11	–	–
A6NIZ1_A6NIZ1_118_VKDTDDVPMILVGNKCDLEDER<|>RAP1B_P61224_118_VKDTDDVPMILVGNKCDLEDER (UniProt P61224+A6NIZ1)	–	–	-0.583	-0.426
ACADVL_P49748_237_TSAVPSPCGK (UniProt P49748)	–	–	-0.126	-0.057
WNK1_Q9H4A3_1135_VVECQLETHNRK (UniProt Q9H4A3)	0.208	0.14	–	–
XIAP_P98170_213_NWEPCDR (UniProt P98170)	-0.0911	-0.654	–	–
ZNF562_Q6V9R5_17_EPICPFEEK<|>ZNF561_Q8N587_17_EPICPFEEK (UniProt Q8N587+Q6V9R5)	-0.186	-1.08	–	–
ZNF598_Q86UK7_867_VCPTCQQVLAHGDASSHQALHAAR (UniProt Q86UK7)	0.228	0.187	–	–
ZMYM2_Q9UBW7_612_LYNFCNSSCVAK (UniProt Q9UBW7)	-0.192	-1.33	–	–
ZNF691_Q5VV52_260_THTGERPYECTECGR (UniProt Q5VV52)	0.396	1.19	–	–
AAAS_Q9NRG9_335_CQTGCWSPDGSR (UniProt Q9NRG9)	–	–	0.605	-0.129
ZNF516_Q92618_165_KGAEGSACAPGEAK (UniProt Q92618)	0.0165	-0.317	–	–
WDR3_Q9UNX4_183_WWDLDTQHCFK (UniProt Q9UNX4)	0.0656	0.271	–	–
WDR55_Q9H6Y2_5_TCEERPAEDGSDEEDPDSMEAPTR (UniProt Q9H6Y2)	-0.668	-1.19	–	–
YWHAG_P61981_194_LGLALNYSVFYYEIQNAPEQACHLAK (UniProt P61981)	0.0292	0.41	–	–
ADD2_P35612_224_CIIHLHTPATAAVSAMK (UniProt P35612)	–	–	-0.0204	-0.168
ACTL6A_O96019_152_LTELMFEHYNIPAFFLCK (UniProt O96019)	–	–	-0.0461	0.0154
WDR47_O94967_672_GSIYCVAWSPCGQLLATGSNDK (UniProt O94967)	-0.439	-1.25	–	–
ZBTB14_O43829_391_PFVCGSCTK (UniProt O43829)	0.104	-0.263	–	–
XPO4_Q9C0E2_723_ANLVIQCENWWNLAK (UniProt Q9C0E2)	0.102	-0.0501	–	–
AARS_P49588_184+187_DNFWEMGDTGPCGPCSEIHYDR (UniProt P49588)	–	–	0.105	-0.0756
XXYLT1_Q8NBI6_386_IYHGNCNTPIPED (UniProt Q8NBI6)	-0.00561	-0.0309	–	–

Target	probe-labelled cysteine peptide fold change ([1]; 10 µM)	probe-labelled cysteine peptide fold change ([1]; 50 µM)	probe-labelled cysteine peptide fold change ([2]; 10 µM)	probe-labelled cysteine peptide fold change ([2]; 50 µM)
ZNF76_P36508_292_THTGERPYTCPEPHCGR (UniProt P36508)	0.0197	-0.0549	–	–
ADAM15_Q13444_409_ALLDGMGSCLFER (UniProt Q13444)	–	–	-0.145	0.146
ZFAND2A_Q8N6M9_84_GQIPDVVVGDHIDRDCDSHPGK (UniProt Q8N6M9)	1.7	3.88	–	–
ZNHIT6_Q9NWK9_171_FVGQCIK (UniProt Q9NWK9)	-0.528	-0.0997	–	–
AGGF1_Q8N302_494_CDPYVLEHGDEVK (UniProt Q8N302)	–	–	0.0808	0.0697
ACADS_P16219_109_GCASTGVIMSVNNSLYLGPILK (UniProt P16219)	–	–	0.201	0.216
WDR43_Q15061_291_LAVVCR (UniProt Q15061)	0.0146	0.0317	–	–
ACTN4_O43707_879_RELPPDQAEYCIAR (UniProt O43707)	–	–	0.0491	0.0892
ADK_P55263_160_SLIANLAAANCYKK (UniProt P55263)	–	–	-0.669	-0.408
ZNF451_Q9Y4E5_150_TGTINCGTK (UniProt Q9Y4E5)	-0.175	-1.18	–	–
ZRANB2_O95218_20_CGNVNFAR (UniProt O95218)	-0.0495	-0.314	–	–
WDFY4_Q6ZS81_2352_EAEGEPDEVGVDCTQLTFFPALHESLHSEDFLELCR (UniProt Q6ZS81)	-0.125	-0.598	–	–
ZNF76_P36508_342_HHVVHTHCK (UniProt P36508)	-0.115	-0.0476	–	–
ZYX_Q15942_467_AYHPHCFTCVVCAR (UniProt Q15942)	0.229	0.194	–	–
ZFYVE19_Q96K21_435_CAGCDGDLFCAR (UniProt Q96K21)	0.0027	-0.124	–	–
XPO4_Q9C0E2_492_IAAEHCIPLLTSLLEER (UniProt Q9C0E2)	0.012	0.2	–	–
WDR81_Q562E7_215_GSPACPSLLR (UniProt Q562E7)	-0.185	-0.529	–	–
ZNF592_Q92610_592_IHVPASGYCCLECGDAFALEK (UniProt Q92610)	-0.0351	-0.192	–	–
ZNF787_Q6DD87_350_IHAVGAPSVCSSCGQSYYR (UniProt Q6DD87)	-0.238	-0.311	–	–
ZNF512_Q96ME7_540_NNEELVVSASCK (UniProt Q96ME7)	0.0455	0.0373	–	–
WDFY4_Q6ZS81_2226_TEDFVSCIENYR (UniProt Q6ZS81)	-0.17	-0.159	–	–

Target	probe-labelled cysteine peptide fold change ([1]; 10 µM)	probe-labelled cysteine peptide fold change ([1]; 50 µM)	probe-labelled cysteine peptide fold change ([2]; 10 µM)	probe-labelled cysteine peptide fold change ([2]; 50 µM)
ZC3H12A_Q5D1E8_374_RPSPSSQSSSLLTESEQCSLDGK (UniProt Q5D1E8)	-0.349	-0.484	–	–
ZC3H11A_O75152_588_SVLTPLRGDVASCNTQVAEK (UniProt O75152)	-0.0147	0.00571	–	–
ZNF579_Q8NAF0_77_LSHSGLRPHACPLCPK (UniProt Q8NAF0)	0.112	-0.0195	–	–
ZNF217_O75362_641_SAVETQANNLICR (UniProt O75362)	-0.181	-0.0706	–	–
ZNF691_Q5VV52_176_CQESFR (UniProt Q5VV52)	-0.0275	-0.0396	–	–
ZZEF1_O43149_728_DTEESVCGATLLLR (UniProt O43149)	-0.0306	-0.17	–	–
WDR77_Q9BQA1_172_AHAAQVTCVAASPHK (UniProt Q9BQA1)	0.0618	0.254	–	–
WDR44_Q5JSH3_701_LITAANFCQNGK (UniProt Q5JSH3)	-0.0485	0.165	–	–
ZC3H10_Q96K80_140_EEVPICR (UniProt Q96K80)	-0.106	0.152	–	–
YY1AP1_Q9H869_689_AHMNVDIACAVADGENAFQGLEPK (UniProt Q9H869)	-0.0161	0.141	–	–
ZC3HAV1_Q7Z2W4_513_VDDHDSEEICLDHLCK (UniProt Q7Z2W4)	0.0207	-0.396	–	–
WRN_Q14191_1367_HGPDSGLQPSCDVNK (UniProt Q14191)	-0.126	-0.11	–	–
ZBTB7A_O95365_490_DGCNGVPSR (UniProt O95365)	0.000157	-0.0775	–	–
WASHC5_Q12768_385_WLMLHTADSACDPNNKR (UniProt Q12768)	-2.11	-2.63	–	–
ZFAND2B_Q8WV99_134_HRHPLDHDCSGEGHPTSR (UniProt Q8WV99)	-0.148	0.178	–	–
YWHAZ_P63104_94_DICNDVLSLLEK (UniProt P63104)	0.233	0.309	–	–
WDR82_Q6UXN9_195_TCEWTGLK (UniProt Q6UXN9)	-0.0459	0.418	–	–
WIPI2_Q9Y4P8_430_LAYTDDLGAVGGACLEDEASALRLDEDSEHPPMILR (UniProt Q9Y4P8)	-0.352	-0.0492	–	–
ZER1_Q7Z7L7_337_RPLQFLGLFENSLCR (UniProt Q7Z7L7)	-0.124	-0.0583	–	–
ZW10_O43264_588_RLGTECFLAQMR (UniProt O43264)	0.00573	-0.0952	–	–
WDR41_Q9HAD4_291_SNDISIHHFTCDEENVFAAVGR (UniProt Q9HAD4)	0.135	0.418	–	–

Reference: the supplement of paper PMC12067093, “Discovery and optimisation of a covalent ligand for TRIM25 and its application to targeted protein ubiquitination” (Chemical Science, 2025)
